Compound activity deposited in PubChem BioAssay by several laboratories.
CYP2C9 activ = increases human cytochrome P450 2C9 activity; P11712; recombinant CYP2C9, luciferin-H conversion, luminescence; active compounds read high; factor 1 = untreated enzyme, 0 = blocked; activation factor at 5 µM; hit rate 1.4% among 96,000; AID 1024;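 active = activation factor of 2 or more for CYP2C9 at a 5 µM dose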;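 also: 0 = sulfaphenazole-blocked wells and 1 = vehicle-only wells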
hDAT+cocaine = modulates human dopamine transporter uptake under cocaine; Q01959; LLC-PK1 hDAT cells, [14C]-dopamine uptake with cocaine IC80; actives deviate in either direction; B-score at 10 µM; hit rate 1.3% among 110,000; AID 449768;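 active = Z score or B-score, a plate-position-corrected score, falls beyond the plate's 99.7% confidence bounds, in either direction; inactive = both scores lie inside the 99.7% bounds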;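 also: scored against the spread of the other compound wells on the same plate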
CYP2C19 inh = human CYP2C19 inhibition; inhibition, % at 5 µM; CYP2C19 Supersomes, luciferin-H EGE luminescence, 30 min; hit rate 21% among 96,000; P33261;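 active = CYP2C19 inhibition above a set limit at 5 µM in the primary screen, cut at about 50% in these data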;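 also: plate controls were negative control wells for no effect and 2.5 mM tranylcypromine positive control for full effect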
CYP2C19 act = increases human CYP2C19 enzyme activity. P33261. recombinant CYP2C19, luciferin-H EGE luminescence; active compounds read high; 0 = fully inhibited enzyme, 1 = untreated enzyme. activation factor at 5 µM. 96,000 tested, under 10 active. AID 1025;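 active = activation factor of at least 2 at 5 µM in the primary screen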;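 also: 0 = wells with 2.5 mM tranylcypromine and 1 = vehicle-only wells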
D1 mod = D1 dopamine receptor (human) allosteric modulation; P21728; HEK293 D1, CRE-luciferase, dopamine EC30 potentiation; actives deviate in either direction; B-score at 10 µM; hit rate 5.9% among 58,000;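 active = luminescence count or its row- and column-corrected plate score outside the 99.7% band of the plate's sample wells, on either side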
Target sequence (P21728 whole entry, looked up): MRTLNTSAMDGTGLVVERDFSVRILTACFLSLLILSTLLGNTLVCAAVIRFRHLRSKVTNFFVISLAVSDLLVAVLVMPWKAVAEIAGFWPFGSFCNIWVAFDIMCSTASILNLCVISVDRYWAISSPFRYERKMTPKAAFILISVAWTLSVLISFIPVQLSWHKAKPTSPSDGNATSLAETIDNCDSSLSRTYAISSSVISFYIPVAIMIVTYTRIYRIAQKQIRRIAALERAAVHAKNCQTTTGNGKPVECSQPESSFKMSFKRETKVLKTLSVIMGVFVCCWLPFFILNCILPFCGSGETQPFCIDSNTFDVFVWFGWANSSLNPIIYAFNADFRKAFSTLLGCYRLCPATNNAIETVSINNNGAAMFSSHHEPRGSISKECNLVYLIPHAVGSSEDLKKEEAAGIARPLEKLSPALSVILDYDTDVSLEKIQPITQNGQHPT
CYP2C9 inh = blocks human cytochrome P450 2C9 | hit rate 20% among 96,000 | P11712 | inhibition, % at 5 µM | AID 777 | CYP2C9 Supersomes, luciferin-H conversion, luminescence;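 active = blocking of liver enzyme CYP2C9 beyond about 50% at 5 µM, limit read from the data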
An asterisk follows results filed as active; / = not tested or not shown. An excerpt weighted towards active compounds, which were near 28% of everything screened.

SMILES | CYP2C9 activ | hDAT+cocaine | CYP2C19 inh | CYP2C19 act | D1 mod | CYP2C9 inh
CCCC1C(c2ccco2)NC(c2ccco2)CC1(C)O (configuration not stated) | 1 | -1.5 | -2 | 1 | 0.076 | 0
CCc1ccc(-c2nc(CSCC(=O)N3CCN(c4ncccn4)CC3)c(C)o2)cc1 | 0.3 | 1.2 | 29 | 0.7 | -3.5 | 75*
CCCCN(CC)c1nc(-c2ccncc2)nc2ccccc12 | 0.1 | 0.74 | 96* | 0 | / | 94*
CN1CCN(Cc2cccc(Oc3ccccc3)c2)CC1 | 0.9 | 0.49 | 69* | 0.3 | / | 10
CS(=O)(=O)c1ccc(Cl)c(S(=O)(=O)NCc2ccccc2)c1 | 1 | -1.1 | 17 | 0.8 | 0.0031 | 2
COc1ccc(C(=O)c2c(C(F)(F)F)oc3c2C(=O)c2ccccc2C3=O)cc1 | 0.2 | -2.2 | 75* | 0.2 | / | 78*
O=C(NCc1ccccn1)c1cc(-n2cnnc2)ccc1Cl | 1 | 0.12 | 10 | 0.9 | 0.068 | 3
COC(=O)CNC(=O)C1(C)C=CCN1C(=O)c1ccccc1 (configuration not stated) | / | -0.71 | / | / | / | /
COc1ccc(OC)c(NC(=S)NCc2ccco2)c1 | / | -0.63 | / | / | / | /
Cc1ccc(C2CC(c3ccccc3)n3ncnc3N2)cc1 (configuration not stated) | 0.4 | 1.2 | 98* | 0 | 2.1 | 65*
COc1ccc(-c2nnc(SCC(=O)NCc3cccs3)n2C(C)C)cc1 | 0.5 | 0.087 | 66* | 0.3 | / | 54*
Cc1cc(C)n2nc(-c3sccc3-n3cccc3)cc2n1 | 0.7 | -2.6* | 21 | 0.8 | / | 29
CCc1nc2sc3c(c2c(=O)n1NC(=O)CCl)CCCC3 | 0.2 | -0.39 | 20 | 0.8 | / | 76*
CC1CCN(S(=O)(=O)c2ccc3c(c2)C(=NO)c2cc(S(=O)(=O)N4CCC(C)CC4)ccc2-3)CC1 | 0.9 | -0.34 | 1 | 1 | / | 8
COc1ccc(Cn2c(/C=C/c3ccccc3)nc3ccccc32)cc1 | 0.1 | -0.092 | 38 | 0.6 | / | 91*
CCOC(=O)c1nn(-c2ccccc2C)c2nc(CC(C)C)c(C#N)c(=O)n12 | / | -0.3 | / | / | / | /
CCOC(=O)C(NS(=O)(=O)c1ccccc1)(C(F)(F)F)P(=O)(OCC(C)C)OCC(C)C (configuration not stated) | 0.8 | 0.73 | 10 | 0.9 | / | 16
CCN(CC)C(=O)C1CCCN(Cc2sccc2C)C1 (configuration not stated) | 1 | -0.14 | 11 | 0.9 | / | 1
COc1ccc(C(=O)NCC(C)C)c(OC)c1 | / | -0.67 | / | / | / | /
COc1ccc(N2CCN(c3nc4c(c(=O)[nH]c(=O)n4C)n3Cc3ccccc3Cl)CC2)cc1 | / | / | / | / | 1.1 | /
CC1(C)Oc2ccc(NC(=O)C3COc4ccccc4O3)cc2O1 (configuration not stated) | 0.2 | -1.3 | 93* | 0.1 | -4.3* | 76*
NC(=O)/C(=N\OC(=O)c1ccco1)c1nc(-c2ccc(Br)cc2)cs1 | 0.9 | -0.2 | -2 | 1 | / | 7
COc1ccc(-c2nnc(SCC(=O)Oc3ccc(C)cc3)o2)cc1 | / | -0.19 | / | / | / | /
O=C(COc1ccccc1)N1CCN(S(=O)(=O)c2cccs2)CC1 | 0.7 | 0.0067 | 64* | 0.4 | 1.2 | 30
Cc1cccc(OCC(=O)Nc2cccc(-c3nnc(-c4ccccc4)o3)c2)c1C | 0.1 | -0.92 | 74* | 0.3 | -0.32 | 90*
SMILES | CYP2C9 activ | hDAT+cocaine | CYP2C19 inh | CYP2C19 act | D1 mod | CYP2C9 inh
COc1ccc(C2C3=C(CC(C)(C)CC3=O)Nc3c2c(=O)[nH]c2nc(C)nn32)cc1 (configuration not stated) | 0.9 | 1 | 4 | 1 | -0.8 | 12
CCSc1nnc(NC(=O)c2ccc(Br)s2)s1 | 0.4 | -0.29 | 0 | 1 | -0.11 | 57*
Cc1cc(C)nc(SCC(=O)N/N=C\c2sccc2C)n1 | 0.8 | -0.58 | 55* | 0.4 | / | 20
Clc1ccc(Cn2c(-c3cccnc3Cl)nc3ccccc32)cc1 | 0.4 | -2.3 | 82* | 0.2 | / | 65*
Cc1ccc(N2CCN(C(=O)C3CCN(S(=O)(=O)c4cccc5nsnc45)CC3)CC2C)cc1 (configuration not stated) | / | / | / | / | 0.66 | /
CCSc1nnc(NC(=O)C(CC)(C(F)(F)F)C(F)(F)F)s1 | 0 | -1.8 | 33 | 0.7 | -1.7 | 98*
COc1ccc(N(CC(=O)Nc2ccccc2C(=O)NCCc2ccccc2)S(C)(=O)=O)cc1OC | 0 | 0.67 | 82* | 0.2 | / | 99*
O=CNc1ccc(S(=O)(=O)NCc2ccccc2)cc1 | 1.8 | -0.006 | 90* | 0.1 | / | -78
O=c1c2c3c(sc2n2cnnc2n1Cc1ccccc1)CN(Cc1ccccc1)CC3 | 0.3 | 0.59 | 66* | 0.3 | 0.71 | 74*
C=CCn1c(SCc2ccccc2)nc2scc(-c3ccc(C)o3)c2c1=O | 0.7 | 0.43 | 12 | 0.9 | / | 27
C=CCNC(=S)NNC(=O)C(CCC(C)C)CC(C)(C)O (configuration not stated) | 1.1 | -0.53 | -7 | 1.1 | / | -6
c1ccc(CN(Cc2cccs2)C(c2cccs2)c2nnnn2C2CCCC2)cc1 (configuration not stated) | 0.6 | -1.1 | 32 | 0.7 | / | 41
COc1ccc(C2N3CC4(C)CN2CC(C)(C3)C4O)cc1 (configuration not stated) | 1 | -0.0052 | -18 | 1.2 | 0.95 | -4
CC(C)CN(C(=O)COC(=O)C12CC3CC(CC(O)(C3)C1)C2)C1CCS(=O)(=O)C1 (configuration not stated) | 1 | 0.1 | 5 | 0.9 | -0.5 | -1
CCOc1ccccc1C1C2C(=O)N(c3ccccc3)C(=O)C2ON1c1ccccc1 (configuration not stated) | 0.5 | -0.92 | 21 | 0.8 | 0.75 | 51*
COc1ccc(C2Nc3ccccc3C(=O)N2Cc2ccccc2)cc1COc1ccccn1 (configuration not stated) | 0.4 | 0.55 | 54* | 0.5 | / | 61*
CCC(=O)N1CCN=C1SCc1ccccc1Cl | 1.5 | 1.4 | 70* | 0.3 | 0.091 | -48
CC(C)C(C)(C#N)NC(=O)CSc1nnc(-c2ccncc2)n1Cc1ccccc1 (configuration not stated) | 0.5 | 0.079 | 80* | 0.2 | 0.45 | 52*
O=C(Nc1ccc(N2CCCC2)cc1)c1ccc(Br)o1 | 0.9 | 0.092 | 61* | 0.4 | / | 10
CCCCC(=O)Nc1cccc(-c2nnc(-c3ccccc3)o2)c1 | 0.3 | 2.8* | 52* | 0.5 | 0.078 | 75*
COc1ccccc1N1CCN(C(c2cccs2)c2nnnn2C2CCCC2)CC1 (configuration not stated) | 0.1 | 0.051 | 94* | 0.1 | -1.5 | 88*
Cc1cc(NC(=O)CSc2nc3ccccc3c(=O)n2C(C)c2ccccc2)no1 (configuration not stated) | 0.9 | 1.2 | 82* | 0.2 | / | 14
O=C(NCc1nnc(SCC(=O)N2CCC(Cc3ccccc3)CC2)o1)c1ccccc1F | 0.3 | 0.0094 | 47 | 0.5 | -0.7 | 72*
